Measurements taken from PubChem BioAssay (NCATS).
Inconclusive results are not listed. Active and inactive are the calls of the source. Calls follow the shape of the dose curve; as a rule, active = well fitted cell-killing curve with a large enough effect; inconclusive = small, poorly fitted or top-dose-only effect; inactive = no such curve, though single readings can be large or run the other way.

Assay: qHTS of pediatric cancer cell lines to identify multiple opportunities for drug repurposing: Primary screen for Rh41 cells (AID 1347108); also: nearly all actives have a fitted effect of over 70% in size;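 as to activity change, negative = cytotoxic: luminescence drop marks cytotoxic hits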
Details: Rh41 rhabdomyosarcoma viability, CellTiter-Glo luminescence, 48 h; series mostly up to 46 µM; activity change, negative = cytotoxic: at the top concentration
Outline: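 Phenotypic viability qHTS, 48 h compound exposure, CellTiter-Glo luminescence read-out; multi-concentration dosing so that potency and efficacy derive directly from the primary screen's curves.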
Potency is read from the fitted curve at half-maximal effect.

Row | SMILES | activity change, negative = cytotoxic | Potency
1 | CCN(CCO)CCn1c(Cc2ccccc2)nc2c1c(=O)n(C)c(=O)n2C | 27.6% (inactive) | 
2 | C#CC(O)(C=CCl)CC (stereo unspecified) | 25% (inactive) | 
3 | CC(Cc1ccccc1)NCCn1cnc2c1c(=O)n(C)c(=O)n2C (stereo unspecified) | -16.8% [at 92.7 µM] (inactive) | 
4 | COc1cc(CC(C)N)cc(OC)c1OC (stereo unspecified) | -0.793% [at 92.7 µM] (inactive) | 
5 | NCCc1ccc(O)cc1 | 16.7% (inactive) | 
6 | COc1cc(OC)c(OC)cc1C=O |  | inactive
7 | c1ccc(N2CCNCC2)cc1 | 23.6% (inactive) | 
8 | Nc1ccc([As](=O)(O)O)cc1 | 20.8% (inactive) | 
9 | COC(=O)[C@@H](N)CCCN/C(N)=N/[N+](=O)[O-] | 10.8% (inactive) | 
10 | C[C@]12CC[C@H]3[C@@H](CCC4=CC(=O)CC[C@@H]43)[C@@H]1CC[C@@H]2OC(=O)CCc1ccco1 | 19.8% (inactive) | 
11 | CCC(CC)(CNC(=O)CCCO)c1cccc(OC)c1 | 30.7% (inactive) | 
12 | CCc1cc2c(s1)-n1c(C)nnc1CN=C2c1ccccc1Cl | 22.1% (inactive) | 
13 | CN(C)CCc1c[nH]c2cccc(OP(=O)(O)O)c12 | -9.14% [at 92.7 µM] (inactive) | 
14 | CC(C)NC(C)C | 28.3% (inactive) | 
15 | O=[N+]([O-])O[C@H]1CO[C@H]2[C@@H]1OC[C@H]2O[N+](=O)[O-] | 29.4% (inactive) | 
16 | COc1ccc2c3c1O[C@H]1[C@H](O)CC[C@H]4[C@@H](C2)N(C)CC[C@@]341 | 11.1% [at 92.7 µM] (inactive) | 
17 | CCCCCCCCCC(=O)O[C@H]1CC[C@H]2[C@@H]3CCC4=CC(=O)CC[C@@H]4[C@H]3CC[C@]12C | 17.8% (inactive) | 
18 | C=CCC1([C@H](C)CCC)C(=O)NC(=O)NC1=O | 11.5% [at 92.7 µM] (inactive) | 

Row | SMILES | activity change, negative = cytotoxic | Potency
19 | O=C1CN=C(c2ccccc2)c2cc([N+](=O)[O-])ccc2N1 | -9.18% (inactive) | 
20 | C[C@@H]1CC2=CC(=O)CC[C@@H]2[C@H]2CC[C@@]3(C)[C@@H](CC[C@]3(C)O)[C@@H]21 | 5.16% (inactive) | 
21 | O=C1c2ccccc2C(=O)C1C(=O)C(c1ccccc1)c1ccccc1 | 19.8% (inactive) | 
22 | COC1CC(=C(c2cccs2)c2cccs2)C[N+](C)(C)C1 (stereo unspecified) | 5.3% (inactive) | 
23 | CN1C(=O)COc2c(C(=O)NC3CN4CCC3CC4)cc(Cl)cc21 (stereo unspecified) |  | inactive
24 | CCN[C@@H](C)Cc1ccccc1 | 7.71% [at 92.7 µM] (inactive) | 
25 | CCN[C@H](C)Cc1cccc(C(F)(F)F)c1 | 2.43% [at 92.7 µM] (inactive) | 
26 | C[C@]12CCC(=O)C=C1CC[C@@H]1[C@@H]2CC[C@]2(C)C(=O)CC[C@@H]12 | -8.68% (inactive) | 
27 | CC(=O)C1CCOC1=O (stereo unspecified) | 17.5% (inactive) | 
28 | C[C@]12CCC(=O)C=C1CC[C@@H]1[C@H]3CC[C@](C)(O)[C@@]3(C)CC[C@@H]12 |  | 38.9 µM (active)
29 | CCC(C)C(C)(COC(N)=O)COC(N)=O (stereo unspecified) | 21.9% (inactive) | 
30 | NC1=NC(=O)C(c2ccccc2)O1 (stereo unspecified) | 24.8% (inactive) | 
31 | CCC1(c2ccccc2)C(=O)N(COC)C(=O)N(COC)C1=O | 10% (inactive) | 
32 | NC(=O)CS(=O)C(c1ccccc1)c1ccccc1 (stereo unspecified) | 25.8% (inactive) | 
33 | CC(C)N(CCC(C(N)=O)(c1ccccc1)c1ccccn1)C(C)C (stereo unspecified) | 13.2% (inactive) | 
34 | Nc1nc(N)nc(NC2CC2)n1 | 3.67% (inactive) | 
35 | CCN[C@@H](C)Cc1cccc(C(F)(F)F)c1 | 16.9% (inactive) | 
36 | CCCOC(=O)c1cncn1C(C)c1ccccc1 (stereo unspecified) | 32.4% (inactive) | 
